This is one part of a sample in which hits are shown more often than they occur.
DUSP3 inh = VHR1 phosphatase inhibitors, primary screen, biochemical, colorimetric, HTS | recombinant VHR phosphatase, colorimetric substrate read-out | 50,000 tested, 0.7% active | inhibition, % at 20 µM; in the data active means inhibition above about 60%
Target sequence (P51452 whole entry, looked up): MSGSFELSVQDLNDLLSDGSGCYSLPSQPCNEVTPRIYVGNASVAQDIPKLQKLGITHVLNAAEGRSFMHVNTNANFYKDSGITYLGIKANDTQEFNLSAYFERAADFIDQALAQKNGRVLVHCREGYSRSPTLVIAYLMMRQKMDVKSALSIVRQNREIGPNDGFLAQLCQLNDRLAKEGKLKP
Large screens that a line does not name were inactive.

CCc1ccc(OCC(=O)Nc2ccccc2C(F)(F)F)cc1	DUSP3 inh 112
CCOc1ccc(/C=C2/SC(=O)N(CNc3cccc(Br)c3)C2=O)cc1	none
O=C1C=C(NCCc2c[nH]c3ccccc23)CC(c2ccccc2)C1 (centres undefined)	none
COc1ccccc1/C=N/N=C1/NC(=O)C(CC(=O)Nc2cccc(C(C)=O)c2)S1 (centres undefined)	none
COc1cc(/C=N/N=c2\sc3ccccc3n2C)ccc1O	none
O=S(=O)(c1ccc2ccccc2c1)N1CCN(c2ccccc2)CC1	none
COc1cccc(N2C(=O)/C(=C/c3ccccc3Cl)SC2=S)c1	none
CCc1ccc(NC(=O)c2ccccc2C(F)(F)F)cc1	none
COc1ccc(CC(=O)c2ccc(OC)c(OC)c2)cc1OC	none
C(=N\n1cnnc1)/c1ccc(OCCOc2ccc(C3CCCCC3)cc2)cc1	DUSP3 inh 105.7
O=C(O)CCN1C(=O)/C(=C/c2ccc(-c3ccc([N+](=O)[O-])cc3)o2)SC1=S	none
O=C(O)C1C2CCCC1C2c1ccccc1 (centres undefined)	DUSP3 inh 101
COc1ccccc1OCCOc1cccc(/C=N/n2cnnc2)c1	none
CC(C)=NNc1nc2ccccc2s1	none
O=C1C(Cl)=CC(=NS(=O)(=O)c2ccccc2)C=C1Cl	DUSP3 inh 76
CCOC(=O)c1c(NC(=O)c2ccc(Cl)c(Cl)c2)sc(C(=O)Nc2ccccc2F)c1C	none
Cc1c(C)[n+](=O)c2cc(Cl)c(Cl)cc2n1[O-]	none
Cc1cccc(OCC(=O)Nc2ccccc2C(F)(F)F)c1	none
CCOC(=O)c1c(NC(=O)c2cccc(OC)c2)sc(C(=O)Nc2ccccc2F)c1C	DUSP3 inh 115
O=C1NC(=O)N(c2ccccc2)C(=O)/C1=C\c1ccc(-c2cccc(C(=O)O)c2)o1	none
CCOc1ccccc1NC(=O)c1c(NC(=O)Cc2ccccc2)sc2c1CCCCC2	none
CC(=O)C(C(=O)c1ccccc1)C(=O)c1ccccc1	none
O=C(NCCc1ccccc1)c1ccc(C#Cc2ccccc2)cc1	none
COc1ccc(Cl)cc1NC(=O)C1=C(C)NC(=O)NC1c1cccc2ccccc12 (centres undefined)	none
COc1ccc(-c2c(C#N)c(N)n3c(nc4ccccc43)c2C#N)cc1OC	DUSP3 inh 69
COc1ccc(CCNC(=O)C(=O)N2CCCC2)cc1	none
O=c1[nH]c(=O)n(-c2ccccc2Cl)c(O)c1C=C1C=CC=N1	none
O=S(=O)(NCCCNS(=O)(=O)c1ccc(Cl)cc1)c1ccc(Cl)cc1	none
COc1cccc(/C=C2/C(=O)NC(=O)N(c3cc(C)cc(C)c3)C2=O)c1O	none
O=C1NN(c2ccc(F)cc2)C(=O)/C1=C\c1ccc(-c2cccc(C(=O)O)c2)o1	none
COc1ccc(CC(Cc2nc3ccccc3[nH]2)c2nc3ccccc3[nH]2)cc1 (centres undefined)	none
Cn1/c(=N/N=C/c2ccncc2)sc2ccccc21	none
CN1C(=O)/C(=C/c2ccc(-c3ccc([N+](=O)[O-])cc3)o2)SC1=S	none
COC(=O)c1ccc2c(c1)C1C=CCC1C(c1cccc3ccccc13)N2 (centres undefined)	none
Cc1cc([N+](=O)[O-])ccc1-c1ccc(C(=O)Nc2ccc(I)cc2Cl)o1	none
Cc1nonc1OCCn1nnnc1-c1ccccc1	none
Clc1cc2c(cc1CSc1nnnn1-c1ccccc1)OCO2	DUSP3 inh 112
CC(CC(=O)c1ccc(Cl)cc1)CC(=O)c1ccc(Cl)cc1	none
O=C1C=CC(=O)N1c1ccccc1N1C(=O)C=CC1=O	DUSP3 inh 84
Cc1ccc(C(C)C)c(OCCOc2ccc(/C=N/n3cnnc3)cc2)c1	none
Cc1cc(NC(=O)c2ccc(-c3ccc([N+](=O)[O-])cc3C)o2)ccc1NC(=O)c1ccco1	none
CCOC(=O)c1sc(NC(=O)c2ccc(Br)s2)nc1-c1ccccc1	none
CC(=O)c1cccc(N2C(=O)c3ccc(Oc4ccc([N+](=O)[O-])cc4)cc3C2=O)c1	none
Cc1ccc(N2C(=O)C=CC2=O)c(Br)c1	none
COc1cc(/C=N\NC(=O)CNc2ccc(C)cc2)ccc1OCc1ccccc1	none
COc1ccc(C(=O)Nc2ccc(NC(C)=O)cc2)cc1[N+](=O)[O-]	none
O=C(O)C1C2C=CC(C3CC23)C1C(=O)NCc1ccccc1 (centres undefined)	none
COc1cc(/C=C2\SC(=Nc3ccc(C)c(Cl)c3)NC2=O)ccc1O	DUSP3 inh 68
COc1ccc(N2C(=O)NC(=O)/C(=C/c3cccc(OC)c3O)C2=O)cc1	none
CCOc1cc(/C=N/n2cnnc2)ccc1OCc1cccc2ccccc12	DUSP3 inh 112
COc1cc(C(=O)N2CCN(C3CCC(c4ccccc4)CC3)CC2)cc(OC)c1OC (centres undefined)	none
CCc1cc(C)cc(OCCOc2ccc(/C=N/n3cnnc3)cc2)c1	none
Cc1ccc(-c2nc3ncccc3o2)cc1NC(=O)c1ccc2ccccc2c1	none
Cc1cc2c(nc3s/c(=C/c4ccccc4)c(=O)n32)c(Br)c1C	DUSP3 inh 99.2
O=C(COc1ccc(Cl)cc1Cl)Oc1ccccc1[N+](=O)[O-]	none
C=CCn1cc(F)c(=O)n(CC(C)C)c1=O	none
CCOc1ccc(NC(=O)c2ccc(Cl)c(Cl)c2)cc1	none

Assay outcomes (PubChem)
